# Measurements as given in PubChem BioAssay AID588728 (Vanderbilt Specialized Chemistry Center, 2011).
# Calls of active or inactive are those of the source.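 The calls were made as follows: active = compound at 10 µM that moves glutamate potency by over twofold either way, or clearly lowers or raises peak response; inactive = the rest.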
# Molecular target: Metabotropic glutamate receptor 3 (Rattus norvegicus) (UniProt P31422)
# Experiment: mGluR5 PAM selectivity profiling against rat mGluR3, glutamate response modulation, fold shift by Tl+ flux in HEK/GIRK cells (AID 588728)
# Settings: HEK/GIRK rat mGluR3, thallium flux, glutamate CRC fold shift, at 10 µM; Emax: measured here: glutamate max response with compound
# Metabotropic glutamate receptor 3 (Rattus norvegicus), sequence (P31422 whole entry, looked up): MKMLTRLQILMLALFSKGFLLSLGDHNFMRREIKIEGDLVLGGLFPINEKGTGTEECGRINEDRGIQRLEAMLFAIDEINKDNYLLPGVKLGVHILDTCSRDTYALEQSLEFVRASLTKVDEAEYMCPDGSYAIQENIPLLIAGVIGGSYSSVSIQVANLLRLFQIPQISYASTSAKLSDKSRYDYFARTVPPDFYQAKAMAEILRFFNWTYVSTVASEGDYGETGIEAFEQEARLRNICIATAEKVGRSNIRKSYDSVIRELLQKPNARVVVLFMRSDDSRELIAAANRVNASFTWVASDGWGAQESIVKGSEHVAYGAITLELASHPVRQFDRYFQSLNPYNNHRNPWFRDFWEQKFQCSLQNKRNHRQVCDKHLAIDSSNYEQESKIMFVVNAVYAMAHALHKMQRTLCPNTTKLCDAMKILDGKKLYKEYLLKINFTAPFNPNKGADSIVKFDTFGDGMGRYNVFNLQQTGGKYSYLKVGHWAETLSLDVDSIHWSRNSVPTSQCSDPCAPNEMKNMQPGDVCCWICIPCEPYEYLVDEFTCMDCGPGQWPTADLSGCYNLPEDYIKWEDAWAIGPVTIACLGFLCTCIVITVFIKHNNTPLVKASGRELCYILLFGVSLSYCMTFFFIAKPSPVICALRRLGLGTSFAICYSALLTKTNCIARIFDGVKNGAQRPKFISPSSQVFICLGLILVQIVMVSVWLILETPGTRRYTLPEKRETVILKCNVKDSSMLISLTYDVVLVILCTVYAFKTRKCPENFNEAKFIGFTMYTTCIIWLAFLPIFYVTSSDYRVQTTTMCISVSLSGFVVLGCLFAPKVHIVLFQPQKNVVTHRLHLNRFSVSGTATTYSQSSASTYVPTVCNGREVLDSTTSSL
Structure (SMILES),Emax,fold shift
CC1(NC(=O)c2ccc(C#Cc3cccc(F)c3)cn2)COC1,84%,0.85 (inactive)
C[C@@H](NC(=O)c1ccc(C#Cc2cccc(F)c2)cn1)C(C)(C)O,89%,0.95 (inactive)
